# Source: publication PMC7862700, “An all-to-all approach to the identification of sequence-specific readers for epigenetic DNA modifications on cytosine”
# Legend:
# Assay in all cases: DAPPL (digital affinity profiling via proximity ligation, sequencing); 10 mM Tris-HCl pH 7.5, 50 mM NaCl, 1 mM DTT, 4% glycerol, room temperature, 30 min; GST-TFs on glutathione beads, 16-mer random dsDNA library, 0.1% formaldehyde crosslink after washing; high values mean tight binding
# [1] = target: T1, FEV (Homo sapiens, UniProt Q99581 1-238); conditions: protein: recombinant; tags: N-terminal GST; dsDNA, one strand shown
# T1 sequence: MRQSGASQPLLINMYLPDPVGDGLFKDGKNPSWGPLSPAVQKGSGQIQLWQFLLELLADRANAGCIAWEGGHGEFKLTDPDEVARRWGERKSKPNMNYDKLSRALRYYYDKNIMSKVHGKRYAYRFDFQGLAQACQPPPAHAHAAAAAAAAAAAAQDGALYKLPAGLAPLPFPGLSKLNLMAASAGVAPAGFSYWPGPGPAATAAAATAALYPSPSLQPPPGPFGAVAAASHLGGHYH
# Outline: (§1)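 The binding signal reported is, for every hexamer, its read frequency for a factor over its read frequency for the tag-only sample. Reads came from pools of yeast-expressed, GST-fused human transcription factors on glutathione beads, barcoded with DNA and mixed with that sample, which were incubated with 200 nmole of a random double-stranded 16-mer DNA library in Tris/NaCl/DTT/glycerol buffer at room temperature for 30 min. After washing, the pools were crosslinked with 0.1% formaldehyde, proximity-ligated with BsaI/T4 ligase for 1 h at 37 °C, PCR-amplified and sequenced on an Illumina NextSeq500.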
# [2] = target: ETV5 (Homo sapiens, UniProt P41161 1-510); conditions: protein: recombinant; tags: N-terminal GST; dsDNA, one strand shown
# Outline: as §1
# [3] = target: HSF1 (Homo sapiens, UniProt Q00613 1-529); conditions: protein: recombinant; tags: N-terminal GST; chain copies: 3; dsDNA, one strand shown
# Outline: as §1
# [4] = target: T2, SPIC (Homo sapiens, UniProt Q8N5J4 1-248); conditions: protein: recombinant; tags: N-terminal GST; dsDNA, one strand shown
# T2 sequence: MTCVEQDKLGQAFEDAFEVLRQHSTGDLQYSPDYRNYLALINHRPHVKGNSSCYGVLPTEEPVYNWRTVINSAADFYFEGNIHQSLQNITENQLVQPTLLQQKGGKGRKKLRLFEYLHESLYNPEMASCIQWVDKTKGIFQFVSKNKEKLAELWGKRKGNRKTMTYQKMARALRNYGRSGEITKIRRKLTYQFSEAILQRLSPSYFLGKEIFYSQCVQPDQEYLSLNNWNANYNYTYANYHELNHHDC
# Outline: as §1
# [5] = target: ELF4 (Homo sapiens, UniProt Q99607 1-663); conditions: protein: recombinant; tags: N-terminal GST; dsDNA, one strand shown
# Outline: as §1
# [6] = target: T3, ELK4 (Homo sapiens, UniProt P28324-2 1-405); conditions: protein: recombinant; tags: N-terminal GST; dsDNA, one strand shown
# T3 sequence: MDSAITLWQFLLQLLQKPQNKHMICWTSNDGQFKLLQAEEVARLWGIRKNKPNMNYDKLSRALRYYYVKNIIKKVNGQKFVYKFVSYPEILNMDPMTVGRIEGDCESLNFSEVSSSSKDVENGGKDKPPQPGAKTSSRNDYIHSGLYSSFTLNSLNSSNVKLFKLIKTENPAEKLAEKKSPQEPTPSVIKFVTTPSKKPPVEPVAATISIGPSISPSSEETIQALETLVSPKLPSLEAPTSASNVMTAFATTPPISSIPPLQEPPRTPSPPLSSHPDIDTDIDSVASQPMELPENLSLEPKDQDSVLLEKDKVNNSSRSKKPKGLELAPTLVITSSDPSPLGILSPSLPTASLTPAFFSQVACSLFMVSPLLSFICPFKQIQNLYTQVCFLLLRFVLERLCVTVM
# Outline: as §1
# [7] = target: T4, ETV2 (Homo sapiens, UniProt O00321 1-342); conditions: protein: recombinant; tags: N-terminal GST; dsDNA, one strand shown
# T4 sequence: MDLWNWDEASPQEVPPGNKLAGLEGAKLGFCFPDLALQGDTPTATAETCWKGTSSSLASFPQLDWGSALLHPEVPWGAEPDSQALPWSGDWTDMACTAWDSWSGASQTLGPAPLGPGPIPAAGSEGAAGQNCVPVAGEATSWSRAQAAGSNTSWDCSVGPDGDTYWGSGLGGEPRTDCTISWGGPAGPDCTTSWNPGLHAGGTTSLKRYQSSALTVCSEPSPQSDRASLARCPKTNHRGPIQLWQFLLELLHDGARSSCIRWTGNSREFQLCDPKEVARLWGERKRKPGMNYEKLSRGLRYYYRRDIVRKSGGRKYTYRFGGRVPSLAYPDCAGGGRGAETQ
# Outline: as §1
# [8] = target: T5, ELF3 (Homo sapiens, UniProt P78545 1-371); conditions: protein: recombinant; tags: N-terminal GST; dsDNA, one strand shown
# T5 sequence: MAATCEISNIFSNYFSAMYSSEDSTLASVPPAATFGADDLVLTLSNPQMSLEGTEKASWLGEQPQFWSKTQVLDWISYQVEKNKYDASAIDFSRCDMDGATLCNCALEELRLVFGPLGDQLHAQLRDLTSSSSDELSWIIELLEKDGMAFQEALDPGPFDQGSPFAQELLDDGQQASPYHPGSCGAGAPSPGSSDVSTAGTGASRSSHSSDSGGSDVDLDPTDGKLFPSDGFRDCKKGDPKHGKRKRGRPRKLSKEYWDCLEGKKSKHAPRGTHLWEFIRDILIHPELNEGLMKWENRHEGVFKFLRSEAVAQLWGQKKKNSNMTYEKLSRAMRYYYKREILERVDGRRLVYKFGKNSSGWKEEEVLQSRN
# Outline: as §1
# [9] = target: CRX (Homo sapiens, UniProt O43186 1-299); conditions: protein: recombinant; tags: N-terminal GST; dsDNA, one strand shown
# Outline: as §1
# [10] = target: ETV1 (Homo sapiens, UniProt P50549 1-477); conditions: protein: recombinant; tags: N-terminal GST; dsDNA, one strand shown
# Outline: as §1
# [11] = target: T6, ERF (Homo sapiens, UniProt P50548 1-548); conditions: protein: recombinant; tags: N-terminal GST; dsDNA, one strand shown
# T6 sequence: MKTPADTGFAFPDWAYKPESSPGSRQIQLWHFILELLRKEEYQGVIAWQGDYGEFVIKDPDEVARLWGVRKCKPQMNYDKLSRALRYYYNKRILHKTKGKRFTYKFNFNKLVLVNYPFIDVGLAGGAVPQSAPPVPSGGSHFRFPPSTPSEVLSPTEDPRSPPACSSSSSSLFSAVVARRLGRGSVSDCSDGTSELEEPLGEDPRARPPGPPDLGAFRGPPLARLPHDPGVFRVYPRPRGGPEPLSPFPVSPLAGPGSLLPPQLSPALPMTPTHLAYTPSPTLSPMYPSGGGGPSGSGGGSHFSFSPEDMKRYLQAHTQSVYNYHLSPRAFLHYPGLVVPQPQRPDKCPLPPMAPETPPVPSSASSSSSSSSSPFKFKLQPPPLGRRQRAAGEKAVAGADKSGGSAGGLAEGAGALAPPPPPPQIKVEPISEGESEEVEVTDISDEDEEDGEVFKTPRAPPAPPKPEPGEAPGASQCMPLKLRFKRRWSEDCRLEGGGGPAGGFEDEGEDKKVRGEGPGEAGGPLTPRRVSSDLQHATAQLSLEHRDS
# Outline: as §1
# [12] = target: T7, ETV3L (Homo sapiens, UniProt Q6ZN32 1-361); conditions: protein: recombinant; tags: N-terminal GST; dsDNA, one strand shown
# T7 sequence: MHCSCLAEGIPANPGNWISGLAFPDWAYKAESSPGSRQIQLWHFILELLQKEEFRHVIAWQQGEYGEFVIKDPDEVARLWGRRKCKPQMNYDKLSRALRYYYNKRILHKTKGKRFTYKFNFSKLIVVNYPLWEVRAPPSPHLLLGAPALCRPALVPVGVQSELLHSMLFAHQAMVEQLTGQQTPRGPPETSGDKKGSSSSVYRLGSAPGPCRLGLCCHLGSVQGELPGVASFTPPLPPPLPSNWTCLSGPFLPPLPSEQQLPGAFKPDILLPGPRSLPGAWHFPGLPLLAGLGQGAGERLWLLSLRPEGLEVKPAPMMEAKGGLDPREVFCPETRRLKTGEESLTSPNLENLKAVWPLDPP
# Outline: as §1
# [13] = target: T8, ETS2 (Homo sapiens, UniProt P15036 1-469); conditions: protein: recombinant; tags: N-terminal GST; dsDNA, one strand shown
# T8 sequence: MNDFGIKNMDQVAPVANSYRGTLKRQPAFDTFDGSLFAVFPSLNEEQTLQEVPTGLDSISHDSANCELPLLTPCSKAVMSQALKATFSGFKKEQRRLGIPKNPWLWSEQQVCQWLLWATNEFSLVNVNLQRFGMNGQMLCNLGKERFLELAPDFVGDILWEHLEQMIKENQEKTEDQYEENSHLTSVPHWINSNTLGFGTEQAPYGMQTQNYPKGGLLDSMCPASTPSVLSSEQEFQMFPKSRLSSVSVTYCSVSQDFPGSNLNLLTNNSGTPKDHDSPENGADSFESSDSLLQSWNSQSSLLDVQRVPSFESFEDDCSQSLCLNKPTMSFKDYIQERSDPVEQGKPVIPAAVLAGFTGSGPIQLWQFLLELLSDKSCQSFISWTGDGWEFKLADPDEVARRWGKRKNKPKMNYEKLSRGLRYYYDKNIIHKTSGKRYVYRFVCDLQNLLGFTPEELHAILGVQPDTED
# Outline: as §1
# [14] = target: T9, SPDEF (Homo sapiens, UniProt O95238 1-335); conditions: protein: recombinant; tags: N-terminal GST; dsDNA, one strand shown
# T9 sequence: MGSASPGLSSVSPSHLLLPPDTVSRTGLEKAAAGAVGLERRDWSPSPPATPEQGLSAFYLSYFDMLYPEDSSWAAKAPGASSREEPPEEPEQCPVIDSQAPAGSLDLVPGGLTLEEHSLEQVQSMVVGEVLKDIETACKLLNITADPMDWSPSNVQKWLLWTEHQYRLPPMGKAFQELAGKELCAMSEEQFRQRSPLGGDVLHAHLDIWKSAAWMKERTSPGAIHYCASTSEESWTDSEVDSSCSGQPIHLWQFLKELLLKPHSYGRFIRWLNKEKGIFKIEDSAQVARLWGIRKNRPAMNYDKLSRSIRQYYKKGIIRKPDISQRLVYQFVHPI
# Outline: as §1
# [15] = target: T10, ETV7 (Homo sapiens, UniProt Q9Y603 1-341); conditions: protein: recombinant; tags: N-terminal GST; dsDNA, one strand shown
# T10 sequence: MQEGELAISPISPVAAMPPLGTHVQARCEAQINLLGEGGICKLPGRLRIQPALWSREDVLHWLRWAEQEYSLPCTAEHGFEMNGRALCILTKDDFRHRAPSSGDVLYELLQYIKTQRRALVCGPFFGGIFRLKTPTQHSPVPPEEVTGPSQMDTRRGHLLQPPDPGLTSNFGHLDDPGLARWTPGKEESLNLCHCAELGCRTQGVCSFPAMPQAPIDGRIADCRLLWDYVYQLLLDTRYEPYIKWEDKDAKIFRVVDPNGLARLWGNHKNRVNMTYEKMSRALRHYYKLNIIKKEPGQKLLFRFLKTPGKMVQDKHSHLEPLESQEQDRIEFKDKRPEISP
# Outline: as §1
# [16] = target: T11, ELF5 (Homo sapiens, UniProt Q9UKW6-2 1-255); conditions: protein: recombinant; tags: N-terminal GST; dsDNA, one strand shown
# T11 sequence: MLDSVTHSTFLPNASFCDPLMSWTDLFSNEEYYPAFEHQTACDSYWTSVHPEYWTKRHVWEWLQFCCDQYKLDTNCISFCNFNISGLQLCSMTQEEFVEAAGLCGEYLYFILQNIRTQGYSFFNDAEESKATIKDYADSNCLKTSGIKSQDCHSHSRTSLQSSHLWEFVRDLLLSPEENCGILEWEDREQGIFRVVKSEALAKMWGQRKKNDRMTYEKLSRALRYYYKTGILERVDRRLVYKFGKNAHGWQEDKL
# Outline: as §1
# [17] = target: T12, ETV3 (Homo sapiens, UniProt P41162-2 1-143); conditions: protein: recombinant; tags: N-terminal GST; dsDNA, one strand shown
# T12 sequence: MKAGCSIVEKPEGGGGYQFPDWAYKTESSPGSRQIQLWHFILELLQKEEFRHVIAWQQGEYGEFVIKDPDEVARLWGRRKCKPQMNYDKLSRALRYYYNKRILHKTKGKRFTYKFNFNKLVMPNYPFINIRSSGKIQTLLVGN
# Outline: as §1
# [18] = target: ETV6 (Homo sapiens, UniProt P41212 1-452); conditions: protein: recombinant; tags: N-terminal GST; dsDNA, one strand shown
# Outline: as §1
# Chain of ETV1 (P50549 whole entry): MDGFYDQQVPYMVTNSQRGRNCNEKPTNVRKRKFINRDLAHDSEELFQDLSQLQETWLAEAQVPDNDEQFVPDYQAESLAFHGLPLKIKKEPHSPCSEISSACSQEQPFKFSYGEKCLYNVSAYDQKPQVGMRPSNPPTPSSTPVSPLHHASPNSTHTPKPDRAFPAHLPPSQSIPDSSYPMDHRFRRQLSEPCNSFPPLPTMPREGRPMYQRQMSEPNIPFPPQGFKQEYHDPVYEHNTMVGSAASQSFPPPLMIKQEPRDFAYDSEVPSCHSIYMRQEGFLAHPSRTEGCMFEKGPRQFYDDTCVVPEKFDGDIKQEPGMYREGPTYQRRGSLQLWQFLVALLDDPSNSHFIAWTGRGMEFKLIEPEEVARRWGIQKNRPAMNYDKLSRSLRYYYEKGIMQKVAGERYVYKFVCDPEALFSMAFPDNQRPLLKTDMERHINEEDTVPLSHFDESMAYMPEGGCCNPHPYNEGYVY
# Chain of CRX (O43186 whole entry): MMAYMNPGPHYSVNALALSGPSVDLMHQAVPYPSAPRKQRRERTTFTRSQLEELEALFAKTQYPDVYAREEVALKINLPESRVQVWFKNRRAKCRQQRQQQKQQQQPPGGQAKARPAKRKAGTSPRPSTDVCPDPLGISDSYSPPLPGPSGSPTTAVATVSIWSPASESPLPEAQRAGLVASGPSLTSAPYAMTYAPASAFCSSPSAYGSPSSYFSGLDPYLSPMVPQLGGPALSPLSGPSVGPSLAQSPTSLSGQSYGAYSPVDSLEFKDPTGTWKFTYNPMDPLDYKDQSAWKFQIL
# Chain of HSF1 (Q00613 whole entry): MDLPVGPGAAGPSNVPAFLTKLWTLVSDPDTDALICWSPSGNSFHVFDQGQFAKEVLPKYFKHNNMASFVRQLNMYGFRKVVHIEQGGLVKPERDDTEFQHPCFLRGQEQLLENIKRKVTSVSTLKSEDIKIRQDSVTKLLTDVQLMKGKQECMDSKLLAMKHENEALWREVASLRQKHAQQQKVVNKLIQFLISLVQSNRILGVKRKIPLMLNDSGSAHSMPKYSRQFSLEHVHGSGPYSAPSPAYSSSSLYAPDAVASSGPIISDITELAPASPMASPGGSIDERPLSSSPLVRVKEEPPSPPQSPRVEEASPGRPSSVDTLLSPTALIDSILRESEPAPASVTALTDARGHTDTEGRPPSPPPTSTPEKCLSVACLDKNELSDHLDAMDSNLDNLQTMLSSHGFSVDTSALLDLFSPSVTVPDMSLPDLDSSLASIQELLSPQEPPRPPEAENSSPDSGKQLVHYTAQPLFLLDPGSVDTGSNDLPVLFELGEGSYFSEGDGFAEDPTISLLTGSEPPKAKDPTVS
# Chain of ELF4 (Q99607 whole entry): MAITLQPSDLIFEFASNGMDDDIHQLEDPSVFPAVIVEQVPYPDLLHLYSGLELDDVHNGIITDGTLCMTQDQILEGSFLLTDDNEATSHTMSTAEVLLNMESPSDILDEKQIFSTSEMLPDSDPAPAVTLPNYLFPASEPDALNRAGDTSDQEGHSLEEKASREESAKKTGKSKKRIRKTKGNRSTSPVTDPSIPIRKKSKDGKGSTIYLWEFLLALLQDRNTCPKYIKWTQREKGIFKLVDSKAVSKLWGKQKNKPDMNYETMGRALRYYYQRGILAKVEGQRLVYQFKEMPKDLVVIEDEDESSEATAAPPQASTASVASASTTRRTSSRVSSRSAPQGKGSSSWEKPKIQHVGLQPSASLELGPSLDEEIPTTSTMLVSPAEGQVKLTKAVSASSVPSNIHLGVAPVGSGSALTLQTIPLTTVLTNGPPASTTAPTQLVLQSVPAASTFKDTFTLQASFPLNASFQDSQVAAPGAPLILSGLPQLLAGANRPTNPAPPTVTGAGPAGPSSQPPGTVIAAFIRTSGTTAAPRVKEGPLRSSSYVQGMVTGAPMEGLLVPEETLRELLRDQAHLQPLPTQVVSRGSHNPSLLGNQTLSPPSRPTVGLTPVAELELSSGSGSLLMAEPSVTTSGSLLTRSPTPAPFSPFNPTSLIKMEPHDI
# Chain of ETV6 (P41212 whole entry): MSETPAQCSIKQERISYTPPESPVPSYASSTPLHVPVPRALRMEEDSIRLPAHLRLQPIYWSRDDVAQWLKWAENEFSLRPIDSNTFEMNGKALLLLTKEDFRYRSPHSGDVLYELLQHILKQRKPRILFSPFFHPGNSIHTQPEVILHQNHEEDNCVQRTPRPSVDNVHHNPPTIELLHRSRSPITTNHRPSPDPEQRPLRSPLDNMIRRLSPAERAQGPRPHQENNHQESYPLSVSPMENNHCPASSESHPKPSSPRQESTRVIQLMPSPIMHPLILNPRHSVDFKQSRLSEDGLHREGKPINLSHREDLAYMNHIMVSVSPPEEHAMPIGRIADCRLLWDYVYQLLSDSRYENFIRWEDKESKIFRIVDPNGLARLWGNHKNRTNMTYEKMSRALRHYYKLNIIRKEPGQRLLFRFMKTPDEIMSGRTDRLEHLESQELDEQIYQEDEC
# Chain of ETV5 (P41161 whole entry): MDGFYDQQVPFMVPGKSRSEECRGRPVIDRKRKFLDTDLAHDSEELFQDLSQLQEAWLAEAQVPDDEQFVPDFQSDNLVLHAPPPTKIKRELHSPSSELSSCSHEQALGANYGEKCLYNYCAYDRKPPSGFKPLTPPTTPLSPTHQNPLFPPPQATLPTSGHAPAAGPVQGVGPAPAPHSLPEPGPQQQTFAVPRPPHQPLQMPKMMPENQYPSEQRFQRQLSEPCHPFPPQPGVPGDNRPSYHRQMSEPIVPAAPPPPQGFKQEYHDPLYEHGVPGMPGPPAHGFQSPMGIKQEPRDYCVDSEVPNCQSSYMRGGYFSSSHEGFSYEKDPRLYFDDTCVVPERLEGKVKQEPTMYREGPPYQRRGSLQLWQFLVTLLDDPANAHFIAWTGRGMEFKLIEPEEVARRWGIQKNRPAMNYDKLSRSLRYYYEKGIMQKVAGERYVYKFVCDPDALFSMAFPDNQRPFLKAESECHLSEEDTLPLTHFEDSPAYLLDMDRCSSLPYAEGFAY
sequence,measurement,setting,value
CGATTG,binding signal,[1],"1.12 fold enrichment (6-mer frequency, TF over GST control)"
same,binding signal,[2],"1.18 fold enrichment (6-mer frequency, TF over GST control)"
same,binding signal,[3],"1.21 fold enrichment (6-mer frequency, TF over GST control)"
same,binding signal,[4],"1.08 fold enrichment (6-mer frequency, TF over GST control)"
same,binding signal,[5],"1.28 fold enrichment (6-mer frequency, TF over GST control)"
same,binding signal,[6],"1.34 fold enrichment (6-mer frequency, TF over GST control)"
same,binding signal,[7],"1.08 fold enrichment (6-mer frequency, TF over GST control)"
same,binding signal,[8],"1.14 fold enrichment (6-mer frequency, TF over GST control)"
same,binding signal,[9],"1.16 fold enrichment (6-mer frequency, TF over GST control)"
same,binding signal,[10],"1.16 fold enrichment (6-mer frequency, TF over GST control)"
same,binding signal,[11],"1.24 fold enrichment (6-mer frequency, TF over GST control)"
same,binding signal,[12],"1.17 fold enrichment (6-mer frequency, TF over GST control)"
same,binding signal,[13],"1.15 fold enrichment (6-mer frequency, TF over GST control)"
same,binding signal,[14],"1.22 fold enrichment (6-mer frequency, TF over GST control)"
same,binding signal,[15],"1.18 fold enrichment (6-mer frequency, TF over GST control)"
same,binding signal,[16],"1.11 fold enrichment (6-mer frequency, TF over GST control)"
same,binding signal,[17],"1.07 fold enrichment (6-mer frequency, TF over GST control)"
same,binding signal,[18],"1.22 fold enrichment (6-mer frequency, TF over GST control)"
